# Data reported in ChEMBL document CHEMBL3988442, “University of Dundee, Small-Polar-MMV Screening Library” (2021).
# “And” between values parts separate entries of the source, which are not always exact repeats. Equal values may be shown once. For part of these data: Measured potencies and affinities stand elsewhere.
# Tests used:
# [1] = target: T1, Methionyl-tRNA synthetase, putative (Leishmania donovani (strain BPK282A1)) (UniProt E9BF75); experiment: Leishmania donovani Methionine tRNA synthetase (LdMetRS):v7. Dose response assay; format: functional; parameters: conc 80 nM, time 150 minutes
# T1 sequence (whole entry): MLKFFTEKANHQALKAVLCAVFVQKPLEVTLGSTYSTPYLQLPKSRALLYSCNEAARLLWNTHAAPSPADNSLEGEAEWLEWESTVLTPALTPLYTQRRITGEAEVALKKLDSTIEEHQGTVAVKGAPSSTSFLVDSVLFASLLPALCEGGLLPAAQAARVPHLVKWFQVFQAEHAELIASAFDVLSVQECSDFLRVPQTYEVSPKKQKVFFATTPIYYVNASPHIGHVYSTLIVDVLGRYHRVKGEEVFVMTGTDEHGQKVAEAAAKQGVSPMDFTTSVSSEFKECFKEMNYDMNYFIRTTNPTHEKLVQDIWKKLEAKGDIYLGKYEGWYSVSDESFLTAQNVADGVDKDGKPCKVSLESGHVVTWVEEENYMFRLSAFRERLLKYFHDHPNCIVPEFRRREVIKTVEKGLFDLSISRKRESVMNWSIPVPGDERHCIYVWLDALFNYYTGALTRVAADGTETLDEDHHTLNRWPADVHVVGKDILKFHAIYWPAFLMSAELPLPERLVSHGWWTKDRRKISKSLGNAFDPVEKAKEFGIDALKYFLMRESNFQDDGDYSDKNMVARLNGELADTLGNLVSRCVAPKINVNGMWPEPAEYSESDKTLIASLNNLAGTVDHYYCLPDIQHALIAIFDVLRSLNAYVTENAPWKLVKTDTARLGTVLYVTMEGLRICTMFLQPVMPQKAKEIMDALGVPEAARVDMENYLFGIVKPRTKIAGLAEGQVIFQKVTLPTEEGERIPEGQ
# [2] = target: Protein translocase subunit SecA (Escherichia coli (strain K12)) (UniProt P10408); experiment: Assay to Identify E. coli SecA ATPase Inhibitors; format: functional; parameters: scale not given: direction of the effect not stated beside the values; settings: 30 µM
# Sequence of Protein translocase subunit SecA (Escherichia coli (strain K12)) (P10408 whole entry): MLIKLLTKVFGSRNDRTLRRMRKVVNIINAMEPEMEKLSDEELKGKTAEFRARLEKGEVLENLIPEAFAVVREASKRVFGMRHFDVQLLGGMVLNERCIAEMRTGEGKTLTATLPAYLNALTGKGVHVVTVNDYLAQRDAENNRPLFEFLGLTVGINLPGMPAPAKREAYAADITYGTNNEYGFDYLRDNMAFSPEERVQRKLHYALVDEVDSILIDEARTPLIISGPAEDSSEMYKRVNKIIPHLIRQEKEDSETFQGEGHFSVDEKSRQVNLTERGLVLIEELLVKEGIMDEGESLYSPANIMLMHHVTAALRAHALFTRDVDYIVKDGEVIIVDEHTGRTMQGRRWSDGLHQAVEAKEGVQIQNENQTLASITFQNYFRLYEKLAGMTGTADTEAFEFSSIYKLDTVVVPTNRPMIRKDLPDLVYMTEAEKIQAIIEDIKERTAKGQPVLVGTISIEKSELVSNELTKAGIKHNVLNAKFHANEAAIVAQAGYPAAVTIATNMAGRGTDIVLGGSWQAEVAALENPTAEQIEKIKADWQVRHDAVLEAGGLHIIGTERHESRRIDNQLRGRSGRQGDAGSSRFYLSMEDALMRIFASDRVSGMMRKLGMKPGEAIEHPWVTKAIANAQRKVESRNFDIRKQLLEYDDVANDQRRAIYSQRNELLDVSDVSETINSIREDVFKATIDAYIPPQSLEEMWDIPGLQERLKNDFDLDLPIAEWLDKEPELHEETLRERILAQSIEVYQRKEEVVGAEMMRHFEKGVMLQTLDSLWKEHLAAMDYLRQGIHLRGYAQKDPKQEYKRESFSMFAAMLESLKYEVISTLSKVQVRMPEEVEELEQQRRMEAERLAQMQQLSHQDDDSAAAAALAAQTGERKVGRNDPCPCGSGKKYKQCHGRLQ
# [3] = target: T2, Ubiquitin-activating enzyme e1, putative (Leishmania donovani (strain BPK282A1)) (UniProt E9BSI1); experiment: Leishmania donovani Ubiquitin Activating Enzyme (LdE1); format: functional; parameters: scale not given: direction of the effect not stated beside the values; settings: 30 µM
# T2 sequence (whole entry): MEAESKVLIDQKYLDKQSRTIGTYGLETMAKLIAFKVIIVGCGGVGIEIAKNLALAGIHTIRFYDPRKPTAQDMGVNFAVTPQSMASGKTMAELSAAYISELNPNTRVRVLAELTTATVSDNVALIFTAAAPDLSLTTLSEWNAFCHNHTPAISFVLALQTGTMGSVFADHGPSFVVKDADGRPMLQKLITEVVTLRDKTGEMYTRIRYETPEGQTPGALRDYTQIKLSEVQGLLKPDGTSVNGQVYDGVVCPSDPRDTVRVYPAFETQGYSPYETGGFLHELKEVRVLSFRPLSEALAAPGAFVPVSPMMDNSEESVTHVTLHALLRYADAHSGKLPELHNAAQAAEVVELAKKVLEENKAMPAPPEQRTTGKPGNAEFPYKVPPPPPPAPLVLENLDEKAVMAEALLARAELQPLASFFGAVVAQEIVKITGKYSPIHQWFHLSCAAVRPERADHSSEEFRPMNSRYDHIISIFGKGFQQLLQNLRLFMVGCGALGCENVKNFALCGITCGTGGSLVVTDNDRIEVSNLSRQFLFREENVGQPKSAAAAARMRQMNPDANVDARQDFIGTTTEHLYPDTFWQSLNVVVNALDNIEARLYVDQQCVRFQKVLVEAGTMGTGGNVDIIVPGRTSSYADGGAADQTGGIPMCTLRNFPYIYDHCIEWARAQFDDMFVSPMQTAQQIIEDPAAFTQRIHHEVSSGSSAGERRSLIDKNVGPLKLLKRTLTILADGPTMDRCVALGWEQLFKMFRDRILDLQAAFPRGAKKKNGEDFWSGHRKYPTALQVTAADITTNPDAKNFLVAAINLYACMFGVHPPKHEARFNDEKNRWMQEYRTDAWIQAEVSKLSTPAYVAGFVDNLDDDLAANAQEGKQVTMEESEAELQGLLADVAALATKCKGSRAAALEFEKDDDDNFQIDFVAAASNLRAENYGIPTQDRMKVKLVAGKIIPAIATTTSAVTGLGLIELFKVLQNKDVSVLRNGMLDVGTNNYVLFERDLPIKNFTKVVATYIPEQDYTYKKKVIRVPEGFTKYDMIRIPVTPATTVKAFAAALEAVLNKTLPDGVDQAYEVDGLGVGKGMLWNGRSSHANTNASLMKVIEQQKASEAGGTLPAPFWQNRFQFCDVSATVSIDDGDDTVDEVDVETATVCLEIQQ
# [4] = target: AMP-activated protein kinase, AMPK (Homo sapiens) (UniProt P54646+O43741+P54619+Q9UGJ0+Q9Y478+Q13131+Q9UGI9); experiment: AMP-dependent Kinase enzyme assay. An in vitro enzyme assay that detects ADP turnover that is directly proportional to AMPK activity. This uses naive AMPK that is activated during the assay with MK-8722; format: functional; parameters: scale not given: direction of the effect not stated beside the values; settings: 30 µM
# [5] = target: Sialic acid-binding Ig-like lectin 9 (Homo sapiens) (UniProt Q9Y336); experiment: Hs-Siglec9 ALPHAscreen SOP 20170721; parameters: scale not given: direction of the effect not stated beside the values; settings: 10 µM
# Sequence of Sialic acid-binding Ig-like lectin 9 (Homo sapiens) (Q9Y336 whole entry): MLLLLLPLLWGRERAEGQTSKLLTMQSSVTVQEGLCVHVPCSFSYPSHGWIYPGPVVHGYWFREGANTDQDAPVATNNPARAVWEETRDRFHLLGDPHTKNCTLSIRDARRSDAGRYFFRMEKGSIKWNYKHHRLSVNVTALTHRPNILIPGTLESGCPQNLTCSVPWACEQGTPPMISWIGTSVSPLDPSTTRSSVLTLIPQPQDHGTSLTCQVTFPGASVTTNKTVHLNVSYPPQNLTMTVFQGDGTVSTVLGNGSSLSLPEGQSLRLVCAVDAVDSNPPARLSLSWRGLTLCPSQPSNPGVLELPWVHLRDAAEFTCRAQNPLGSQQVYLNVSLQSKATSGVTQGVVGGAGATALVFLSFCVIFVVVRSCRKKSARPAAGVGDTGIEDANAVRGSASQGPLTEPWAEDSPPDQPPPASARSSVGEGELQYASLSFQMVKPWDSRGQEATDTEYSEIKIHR
# Trypanosoma cruzi = experiment: Trypanosoma cruzi phosphomannomutase and mannose-1-phosphate guanylyltransferase assay; format: functional; parameters: scale not given: direction of the effect not stated beside the values; settings: 10 µM
# [6] = target: T3, Arginase-2, mitochondrial (Homo sapiens) (UniProt P78540); experiment: in vitro enzyme assay to detect the production of urea directly proportional to the activity of Arginase II; format: functional; parameters: scale not given: in the data most compounds retested in dose-response had high values; settings: 33.3 µM
# T3 sequence (whole entry): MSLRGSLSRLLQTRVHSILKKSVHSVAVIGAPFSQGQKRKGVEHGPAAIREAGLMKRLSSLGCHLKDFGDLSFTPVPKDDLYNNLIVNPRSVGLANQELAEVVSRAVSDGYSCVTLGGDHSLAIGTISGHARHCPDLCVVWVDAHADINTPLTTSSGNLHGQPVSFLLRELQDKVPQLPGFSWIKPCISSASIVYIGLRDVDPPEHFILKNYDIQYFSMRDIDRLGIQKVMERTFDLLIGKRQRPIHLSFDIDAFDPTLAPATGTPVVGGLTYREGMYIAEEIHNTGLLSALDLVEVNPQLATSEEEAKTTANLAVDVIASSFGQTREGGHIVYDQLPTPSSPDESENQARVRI
# [7] = target: T4, Proteasome subunit beta (Trypanosoma cruzi) (UniProt O96673); experiment: Trypanosoma cruzi proteasome chymotrypsin-like activity (TcProtChymo) assay.; format: functional; parameters: scale not given: in the data most compounds retested in dose-response had high values; settings: 9.37 µM
# T4 sequence (whole entry): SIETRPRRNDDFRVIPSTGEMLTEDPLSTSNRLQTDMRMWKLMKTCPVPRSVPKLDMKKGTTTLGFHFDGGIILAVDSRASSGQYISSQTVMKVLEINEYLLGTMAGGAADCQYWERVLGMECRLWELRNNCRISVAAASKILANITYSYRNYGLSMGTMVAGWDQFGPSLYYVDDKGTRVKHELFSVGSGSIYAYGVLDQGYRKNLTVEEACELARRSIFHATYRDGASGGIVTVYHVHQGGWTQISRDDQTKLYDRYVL
# N/A = experiment: Trypanosoma cruzi proteasome luciferase counter-screen; format: functional; parameters: scale not given: direction of the effect not stated beside the values; settings: 9.37 µM
# Homo sapiens = organism: Homo sapiens; experiment: To identify inhibition of the IFN signalling (Jak-Stat) pathway via expression of an eGFP reporter gene under the control of an IFN-stimulated response element (ISRE) containing MxA promoter.; format: functional; parameters: scale not given: direction of the effect not stated beside the values; settings: 30 µM
# [8] = target: T5, Tyrosyl-tRNA synthetase, putative (Trypanosoma cruzi (strain CL Brener)) (UniProt Q4DSP6); experiment: Trypanosoma cruzi tyrosyl tRNA synthetase (TcYRS) _High Tyrosine SOP; format: functional; parameters: scale not given: in the data most compounds retested in dose-response had high values; settings: 30 µM
# T5 sequence (whole entry): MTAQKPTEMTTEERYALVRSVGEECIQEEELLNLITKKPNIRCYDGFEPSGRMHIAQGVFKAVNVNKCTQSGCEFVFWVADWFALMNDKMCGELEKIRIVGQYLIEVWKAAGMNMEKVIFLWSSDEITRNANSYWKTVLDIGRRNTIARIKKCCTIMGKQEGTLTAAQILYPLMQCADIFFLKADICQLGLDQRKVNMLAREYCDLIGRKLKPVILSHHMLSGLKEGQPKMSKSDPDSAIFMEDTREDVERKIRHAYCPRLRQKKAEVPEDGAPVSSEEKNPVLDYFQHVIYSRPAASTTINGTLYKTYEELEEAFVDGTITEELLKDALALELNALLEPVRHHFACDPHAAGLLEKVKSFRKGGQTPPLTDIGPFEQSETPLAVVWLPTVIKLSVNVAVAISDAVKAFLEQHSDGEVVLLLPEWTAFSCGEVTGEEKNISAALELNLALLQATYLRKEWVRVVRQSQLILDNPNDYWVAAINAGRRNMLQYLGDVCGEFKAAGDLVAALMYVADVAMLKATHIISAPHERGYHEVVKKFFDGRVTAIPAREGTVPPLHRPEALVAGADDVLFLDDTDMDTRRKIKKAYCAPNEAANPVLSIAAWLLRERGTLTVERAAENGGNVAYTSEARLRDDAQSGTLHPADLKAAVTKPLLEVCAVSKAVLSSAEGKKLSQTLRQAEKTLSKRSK
# [9] = target: T5, Tyrosyl-tRNA synthetase, putative (Trypanosoma cruzi (strain CL Brener)); experiment: Trypanosoma cruzi tyrosyl tRNA synthetase (TcYRS) SOP; format: functional; parameters: scale not given: direction of the effect not stated beside the values; settings: 30 µM
# [10] = target: Chromo domain-containing protein 1 (Saccharomyces cerevisiae (strain ATCC 204508 / S288c) (Baker's yeast)) (UniProt P32657); experiment: ScCHD-1 Enzyme Inhibition Assay; format: functional; parameters: scale not given: in the data most compounds retested in dose-response had high values; settings: 30 µM
# Sequence of Chromo domain-containing protein 1 (Saccharomyces cerevisiae (strain ATCC 204508 / S288c) (Baker's yeast)) (P32657 whole entry, the tested form may be a part): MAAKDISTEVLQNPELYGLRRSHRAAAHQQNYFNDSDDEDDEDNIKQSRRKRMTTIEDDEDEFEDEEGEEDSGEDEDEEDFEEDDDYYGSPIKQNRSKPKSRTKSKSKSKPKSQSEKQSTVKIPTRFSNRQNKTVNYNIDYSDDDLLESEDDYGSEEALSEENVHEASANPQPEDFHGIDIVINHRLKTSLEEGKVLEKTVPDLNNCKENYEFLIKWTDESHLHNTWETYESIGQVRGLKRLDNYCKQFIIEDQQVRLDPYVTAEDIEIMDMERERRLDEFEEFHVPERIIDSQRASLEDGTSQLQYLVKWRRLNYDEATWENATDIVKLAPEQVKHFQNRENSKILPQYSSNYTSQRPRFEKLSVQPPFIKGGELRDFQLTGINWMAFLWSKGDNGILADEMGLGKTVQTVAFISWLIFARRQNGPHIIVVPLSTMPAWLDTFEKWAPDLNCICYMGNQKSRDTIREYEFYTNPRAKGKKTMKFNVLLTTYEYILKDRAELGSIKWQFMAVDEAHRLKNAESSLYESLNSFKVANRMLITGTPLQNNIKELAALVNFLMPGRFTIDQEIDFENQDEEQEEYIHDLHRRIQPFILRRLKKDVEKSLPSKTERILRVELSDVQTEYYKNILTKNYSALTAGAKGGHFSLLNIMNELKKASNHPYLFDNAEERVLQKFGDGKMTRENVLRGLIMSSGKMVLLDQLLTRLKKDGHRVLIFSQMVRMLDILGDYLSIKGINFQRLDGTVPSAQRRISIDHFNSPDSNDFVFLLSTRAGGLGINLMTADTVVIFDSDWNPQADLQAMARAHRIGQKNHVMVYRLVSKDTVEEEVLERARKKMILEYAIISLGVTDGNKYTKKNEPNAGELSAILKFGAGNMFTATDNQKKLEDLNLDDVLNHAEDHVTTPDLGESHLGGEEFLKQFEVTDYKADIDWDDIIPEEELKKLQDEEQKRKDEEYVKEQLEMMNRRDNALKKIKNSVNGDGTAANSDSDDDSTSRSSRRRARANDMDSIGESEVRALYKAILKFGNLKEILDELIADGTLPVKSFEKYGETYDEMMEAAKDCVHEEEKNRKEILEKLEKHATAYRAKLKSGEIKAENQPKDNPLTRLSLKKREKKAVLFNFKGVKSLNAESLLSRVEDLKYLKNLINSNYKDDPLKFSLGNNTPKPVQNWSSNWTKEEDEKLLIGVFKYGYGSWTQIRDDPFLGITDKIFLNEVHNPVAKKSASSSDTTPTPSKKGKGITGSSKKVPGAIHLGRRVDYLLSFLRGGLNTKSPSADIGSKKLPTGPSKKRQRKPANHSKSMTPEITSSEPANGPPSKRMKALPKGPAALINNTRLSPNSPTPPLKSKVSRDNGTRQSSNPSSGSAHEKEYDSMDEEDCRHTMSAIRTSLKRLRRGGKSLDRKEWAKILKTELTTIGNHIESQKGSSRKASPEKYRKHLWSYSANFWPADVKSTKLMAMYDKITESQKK
smiles,measurement,setting,value
CN1CCc2nc(C3CCN(C(=O)CCC4CCCC4)CC3)ncc2C1,PXC50,"[1]; BOTTOM 0.534632588, HILLSLOPE 1.255840154, MAX_EFFECT 60.86956522, TOP 100.0",4.14
same,PXC50,"[1]; BOTTOM 3.083112022, HILLSLOPE 1.565152708, MAX_EFFECT 54.7024952, TOP 100.0",4.03
same,PXC50,"[1]; BOTTOM -8.837281555, HILLSLOPE 1.047429208, MAX_EFFECT 57.34767025, TOP 100.0",4.14
same,PXC50,"[1]; BOTTOM -19.84781307, HILLSLOPE 1.359990695, MAX_EFFECT 58.41584158, TOP 100.0",4.22
same,PXC50,[1]; MAX_EFFECT 38.75598086,< 4
same,Percent Effect,[2],-2.07%
same,Percent Effect,[3],26.7%
same,Percent Effect,[4],7.92%
same,Percent Effect,[5],-1.28%
same,Percent Effect,Trypanosoma cruzi,5.51%
same,Percent Effect,[6],-2.1%
same,Percent Effect,[7],27.3% and 36.4% and 44%
same,Percent Effect,N/A,6.68% and 6.76%
same,Percent Effect,Homo sapiens,23.7%
same,Percent Effect,[8],44.7%
same,Percent Effect,[9],34.6%
same,Percent Effect,[10],-8.54%
CC1CCN(c2ccc(C(=O)N3CCCC3c3ccc[nH]3)cn2)CC1 (centres undefined),PXC50,"[1]; BOTTOM 1.515439463, HILLSLOPE 1.666598775, MAX_EFFECT 83.87715931, TOP 100.0",4.46
same,PXC50,"[1]; BOTTOM -1.123012713, HILLSLOPE 2.407877124, MAX_EFFECT 92.83154122, TOP 98.62534766",4.49
same,PXC50,"[1]; BOTTOM -1.142129641, HILLSLOPE 1.640897748, MAX_EFFECT 81.18022329, TOP 100.0",4.4
same,PXC50,"[1]; BOTTOM -13.95110743, HILLSLOPE 2.091757253, MAX_EFFECT 73.91304348, TOP 74.65708324",4.71
same,PXC50,"[1]; BOTTOM -19.81350398, HILLSLOPE 1.3052719, MAX_EFFECT 84.15841584, TOP 92.57854766",4.84
same,Percent Effect,[4],-6.21%
Cc1cccnc1NC(=O)NCc1ccc(N2CCNC(=O)C2)cc1,PXC50,"[1]; BOTTOM 2.91901785, HILLSLOPE 1.51189845, MAX_EFFECT 82.83828383, TOP 100.0",4.39
same,PXC50,"[1]; BOTTOM 3.848291916, HILLSLOPE 1.411514836, MAX_EFFECT 84.7826087, TOP 100.0",4.45
same,PXC50,"[1]; BOTTOM 5.032769966, HILLSLOPE 1.524648586, MAX_EFFECT 89.96415771, TOP 100.0",4.48
same,PXC50,[1]; MAX_EFFECT 2.073365231,< 4
same,PXC50,[1]; MAX_EFFECT 2.495201536,< 4
same,Percent Effect,[2],-3.51%
same,Percent Effect,[3],15.6%
same,Percent Effect,[4],9.04%
same,Percent Effect,[5],11.4%
same,Percent Effect,Trypanosoma cruzi,1.5%
same,Percent Effect,[6],-2.13%
same,Percent Effect,[7],8.78%
same,Percent Effect,Homo sapiens,5.74%
same,Percent Effect,[8],41.8%
same,Percent Effect,[9],34.1%
same,Percent Effect,[10],-8.16%
